These results are taken from PubChem BioAssay (NCI).

About 83,000 compounds went through this panel and 20% of them were active in at least one assay; those are over-represented in the sample as a whole.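 How to read the values: 0–100, growth inhibition (40 = 60% inhibited); 0, no net growth; -100 to 0, cell death (-40 = 40% of starting cells died; -100 = all dead).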 A number with no mark means an inactive call. Activity calls are given as the source filed them. How the source made its calls: active means growth percent below 10; inactive means the rest.

In this assay the test system is SW-620 colon. In words: NCI-60 one-dose screen, 48 h (100 = growth as untreated, 0 = no growth, -100 = all killed). To be noted: 10 µM unless noted.
As to `O=C(Nc1ccc(-n2cc(-c3ccncc3)c(-c3ccc(Cl)c(O)c3)n2)cc1)c1cc(C(F)(F)F)cc(C(F)(F)F)c1`, the growth is 81.4%. As for `COc1ccc(C2CC(=O)c3c(O)cc(OC4OC(COC5OC(C)C(O)C(O)C5O)C(O)C(O)C4O)cc3O2)cc1O` (configuration not stated), the growth is 113%.

`O=C(NCCNCCO)c1cc([N+](=O)[O-])cc([N+](=O)[O-])c1O`: the growth was 103%.

Consider `O=Nc1ccc(O)c2ccccc12`, for which the growth is 12.1%. Then `CC(=O)N1CCN(CCNC(=O)n2cc(-c3ccncc3)c(-c3ccc(O)c(Cl)c3)n2)CC1`, with 130%. Take `NC(=O)c1c(Nc2ccccc2)nn2cc(-c3nc4ccccc4s3)c(N)nc12`: the growth is 105%. For the compound `COC(=O)c1ccc2[nH]c(O)c(C(=Nc3ccc(N(C)C(=O)CN4CCN(C)CC4)cc3)c3ccc(OC)cc3)c2c1`, the growth was 4.33% (active). As for `c1ccc(C(=NNc2nc3ccccc3o2)c2ccccn2)nc1`, the growth is 29.7%. Regarding `COC(=O)c1ccc2[nH]c(O)c(C(=Nc3ccc(N(C)C(=O)CN4CCN(C)CC4)cc3)c3ccc4c(c3)OCO4)c2c1`, the growth is 0.696% (active). In the case of `Cc1ccc(NCc2cn(-c3ccc(C(=O)O)cc3)nc2-c2ccc(C(=O)O)cc2)cc1` it was 110%; in that of `COC(=O)c1ccc2[nH]c(O)c(C(=Nc3ccc(N(C)C(=O)CN4CCN(C)CC4)cc3)c3ccc([N+](=O)[O-])cc3)c2c1`, 54.7%. As for `O=C1OC(c2ccc(-c3ccccc3)cc2)=C/C1=C/c1c2ccccc2cc2ccccc12`, the growth was 96.9%.
